Measurements as given in the supplement of paper PMC6555819.

How the values were obtained:
Test in all cases: PBM binding z-score (relative to random genomic background probes); higher = stronger binding; sequences stand for … in GC…GCGATTGACAGCGTAGAATGAAGG
[1] = test system: FXR:RXRa (NR concentration 270 nM, RXRa partner concentration 90 nM)
How it was run: (§1)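 The probes on custom Agilent 4×180K protein-binding microarrays were double-stranded, with 34-nt variable regions bearing direct-repeat seeds, single-nucleotide variants, half-site ablations and random human genomic background sequences. Incubation lasted 1 h with ligand-free nuclear receptor dimers in PBS pH 7.4, 2% milk, 0.02% Triton X-100, 1 mM DTT, 0.2 mg/mL BSA and 0.4 mg/ml salmon testes DNA. Antibodies against each partner (one per run) detected bound dimers, and fluorescence scans were regression-normalized. Binding z-scores take the random background probes as reference.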

[2] = test system: LXRa:RXRa (NR concentration 270 nM, RXRa partner concentration 90 nM)
How it was run: as §1

[3] = test system: LXRa homodimer (NR concentration 270 nM)
How it was run: as §1

[4] = test system: LXRb:RXRa (NR concentration 270 nM, RXRa partner concentration 90 nM)
How it was run: as §1

[5] = test system: LXRb homodimer (NR concentration 270 nM)
How it was run: as §1

[6] = test system: PPARa:RXRa (NR concentration 270 nM, RXRa partner concentration 90 nM)
How it was run: as §1

[7] = test system: PPARg:RXRa (NR concentration 180 nM, RXRa partner concentration 90 nM)
How it was run: as §1

[8] = test system: PPARg:RXRa 270nM:90nM, anti-RXR (NR concentration 270 nM, RXRa partner concentration 90 nM)
How it was run: as §1

[9] = test system: PPARg:RXRa 30nM:10nM, anti-RXR (NR concentration 30 nM, RXRa partner concentration 10 nM)
How it was run: as §1

[10] = test system: PPARg:RXRa 90nM:30nM, anti-RXR (NR concentration 90 nM, RXRa partner concentration 30 nM)
How it was run: as §1

[11] = test system: PPARg:RXRa DBDmut IVT, anti-RXR (DBD mutation: RXRa K156A/R161A, NR concentration 270 nM, RXRa partner concentration 90 nM)
How it was run: as §1

[12] = test system: PPARg:RXRa IVT, anti-PPARg (NR concentration 270 nM, RXRa partner concentration 90 nM)
How it was run: as §1

[13] = test system: PPARg DBDmut:RXRa IVT, anti-PPARg (DBD mutation: PPARg1 K132A/R137A, NR concentration 270 nM, RXRa partner concentration 90 nM)
How it was run: as §1

[14] = test system: PPARg DBDmut IVT, anti-PPARg (DBD mutation: PPARg1 K132A/R137A, NR concentration 270 nM)
How it was run: as §1

[15] = test system: PPARg homodimer (NR concentration 180 nM)
How it was run: as §1

[16] = test system: PXR:RXRa (NR concentration 270 nM, RXRa partner concentration 90 nM)
How it was run: as §1

[17] = test system: PXR homodimer (NR concentration 270 nM)
How it was run: as §1

[18] = test system: RARa:RXR (NR concentration 270 nM, RXRa partner concentration 90 nM)
How it was run: as §1

[19] = test system: RARa homodimer (NR concentration 270 nM)
How it was run: as §1

[20] = test system: RARb:RXRa (NR concentration 270 nM, RXRa partner concentration 90 nM)
How it was run: as §1

Sequence | PBM binding z-score [1] | PBM binding z-score [2] | PBM binding z-score [3] | PBM binding z-score [4] | PBM binding z-score [5] | PBM binding z-score [6] | PBM binding z-score [7] | PBM binding z-score [8] | PBM binding z-score [9] | PBM binding z-score [10] | PBM binding z-score [11] | PBM binding z-score [12] | PBM binding z-score [13] | PBM binding z-score [14] | PBM binding z-score [15] | PBM binding z-score [16] | PBM binding z-score [17] | PBM binding z-score [18] | PBM binding z-score [19] | PBM binding z-score [20]
AGAACTAGGGCAATGAGTTGATAGCACGGGTGGC | -0.0132 | -0.254 | -0.285 | -0.631 | -0.61 | 2.48 | 4.11 | 3.2 | 1.29 | 2.41 | 7.38 | 6.72 | 1.02 | 0.615 | 0.447 | 0.226 | 0.366 | 0.000604 | 0.238 | 1.31
ATCGAAAGGTCGAAGTTGAGTATACCCACCCGAA | 4.36 | 3.82 | 0.667 | 3.19 | 1.03 | 4.79 | 3.29 | 3.96 | 1.49 | 3.12 | 0.0828 | 1.59 | 1.1 | 1 | 1.31 | 3.05 | 0.0112 | 3.76 | 0.0634 | 3.84
CCTACTGAGCCAAAAAGGTCATTGATGCCGATAA | 3.37 | 4.28 | 3.65 | 4.29 | 1.17 | 4.37 | 1.31 | 2.81 | 0.896 | 1.99 | 0.522 | 1.14 | -0.507 | 0.266 | 3.04 | 4.49 | 2.44 | 4.93 | 2.61 | 3.86
GCTGCTAGGCCAACTGATGGTCAGCTAAAGCTCG | -0.828 | -0.78 | -0.908 | -1.3 | -1.01 | -1.2 | -0.468 | -0.849 | -1.22 | -1.14 | 1.28 | -0.0931 | -1.27 | -1.3 | -0.811 | -0.987 | -0.793 | -0.653 | -1.39 | 0.829
CCTAGCAGGCCAGGGTCTCTCAAGCATTTCGCTT | -0.78 | -0.742 | -0.767 | -0.956 | -1.15 | -0.63 | -0.954 | -0.991 | -1.16 | -1.4 | -0.0358 | -0.785 | -1.73 | -1.57 | -0.714 | -0.908 | -0.933 | -0.825 | -1.17 | -0.0781
TCTGCTAGGTCAACGATTGTCAGCTAATCTGCTA | 2.81 | 1.94 | -0.0951 | 1.4 | -0.279 | 2.93 | 2.43 | 2.93 | 1.9 | 2.36 | 4.14 | 4.13 | 0.817 | 0.395 | 0.734 | 1.19 | -0.478 | 1.86 | -1.01 | 4.03
AGAACGAGGGCACGGTGAGTTGATAGCAGAGTAG | 1.12 | 0.775 | -0.352 | 0.306 | -0.638 | 2.61 | 2.7 | 2.19 | 0.933 | 1.2 | 3.46 | 4.14 | 1.46 | 0.552 | 0.477 | 1.76 | 0.0665 | 1.27 | -0.263 | 2.75
CCTCGGAGGACTACAGGAGGTCAGAGCTGCCAGA | 0.709 | 3.27 | 2.29 | 1.62 | -0.728 | 1.8 | 0.238 | -0.104 | -0.885 | -0.225 | -0.516 | -0.34 | -1.03 | -2.28 | 0.985 | 2.04 | 0.121 | 2.24 | -0.496 | 1.93
CGTCCAAGGTCAAAGGTCGGTGAAGAGATGACGG | 7.72 | 5.78 | 1.27 | 5.08 | 0.738 | 7.01 | 9.09 | 7.29 | 6.65 | 7.6 | 3.9 | 5.09 | 0.166 | -0.0129 | 2.61 | 5.91 | 0.774 | 7.5 | 0.478 | 5.68
TAGCCTAGGTCATGCGGGCCAGTATCGTGTCGGC | 3.99 | 3.03 | 0.667 | 1.41 | -0.226 | 3.06 | 1.67 | 2.29 | 0.00483 | 1.36 | 1.85 | 2.82 | -0.0878 | -0.59 | 0.211 | 1.41 | -0.532 | 2 | -0.99 | 3.49
AGAATGAGGTTTTACGTAGATCAGGGAAGAAAGT | -0.139 | -0.0557 | -0.184 | -0.13 | -0.304 | -0.000129 | 0.251 | -0.0665 | 0.263 | 0.297 | 0.314 | -0.118 | 0.643 | 0.771 | 0.322 | 0.0449 | 0.0851 | 0.000653 | 0.0667 | -0.00199
ACTATTAGTTGAGACGAGGGCAAACGATAGGTTG | 0.392 | 0.212 | 0.35 | 0.169 | 0.32 | 0.382 | 0.773 | 0.206 | 0.117 | 0.161 | 0.0525 | 0.456 | 1.03 | 1.15 | 0.189 | 1.83 | 0.478 | 0.637 | 0.392 | 0.841
TGAATGAGGTTATAAGATCAGGGATCGTTGCAAA | 1.25 | 1.28 | -0.202 | 0.676 | -0.353 | 2.81 | 1.56 | 2.12 | 0.946 | 1.28 | 0.979 | 1.86 | 1.31 | 0.477 | 0.305 | 0.783 | 0.0722 | 1.24 | 0.256 | 0.862
GGAACGAGGCCAAAGTTGATAGCATCTGTCGACG | 0.0318 | -0.0376 | -0.578 | -0.183 | -0.827 | 3.46 | 5.8 | 6.25 | 5.14 | 6.31 | 2.57 | 2.98 | -0.146 | -0.0906 | 0.104 | 0.113 | -0.124 | 0.441 | -0.395 | 1.33
